Activity calls are given as the source filed them. The calls were made as follows: active = hit-call score of the fitted dose curve at least 0.9, where 1 is the maximum; inactive = score below 0.9.
What was measured:
[1] = read-out: Monocyte Chemoattractant Protein-1 (MCP1), CCL2 (gene 6347); test: BSK_CASM3C_MCP1: BioMAP Diversity Plus: CASM3C Assay for Monocyte Chemoattractant Protein-1 (MCP1) Biomarker Activity (AID 2283046); details: primary human coronary artery smooth muscle cells; actives raise or lower the signal;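 also: MCP-1 level quantified by ELISA 24 h after dosing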
[2] = BSK_CASM3C_Proliferation: Cell Proliferation Assessment in the BioMAP Diversity Plus: CASM3C Assay (AID 2283047); details: primary human coronary artery smooth muscle cells;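 also: sulforhodamine B total protein stain as relative cell number at 560 nm; sub-confluent cells exposed 48 h before staining; fitted both ways against DMSO so gain or loss of cell number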
[3] = read-out: Monokine induced gamma interferon (MIG), CXCL9 (gene 4283); test: BSK_CASM3C_MIG: BioMAP Diversity Plus: CASM3C Assay for Monokine induced gamma interferon (MIG) Biomarker Activity (AID 2283048); details: primary human coronary artery smooth muscle cells; actives raise or lower the signal;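 also: MIG protein level measured by ELISA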
[4] = read-out: serum amyloid A (SAA), SAA1 (gene 6288); test: BSK_CASM3C_SAA: BioMAP Diversity Plus: CASM3C Assay for serum amyloid A (SAA) Biomarker Activity (AID 2283049); details: primary human coronary artery smooth muscle cells; actives raise or lower the signal;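 also: SAA protein level quantified by ELISA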
[5] = BSK_CASM3C_SRB: Viability Assessment in the BioMAP Diversity Plus: CASM3C Assay (AID 2283050); details: primary human coronary artery smooth muscle cells;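 also: total protein by SRB staining as cytotoxicity measure in parallel cultures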
[6] = read-out: Thrombomodulin, THBD (gene 7056); test: BSK_CASM3C_Thrombomodulin: BioMAP Diversity Plus: CASM3C Assay for Thrombomodulin Biomarker Activity (AID 2283051); details: primary human coronary artery smooth muscle cells; actives raise or lower the signal;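 also: thrombomodulin protein level measured by ELISA 24 h after dosing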
[7] = read-out: Tissue Factor, F3 (gene 2152); test: BSK_CASM3C_TissueFactor: BioMAP Diversity Plus: CASM3C Assay for Tissue Factor Biomarker Activity (AID 2283052); details: primary human coronary artery smooth muscle cells; actives raise or lower the signal;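 also: cell surface tissue factor protein level read by ELISA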
[8] = read-out: Interferon-gamma inducible Protein 10 (IP10), CXCL10 (gene 3627); test: BSK_hDFCGF_IP10: BioMAP Diversity Plus: hDFCGF Assay for Interferon-gamma inducible Protein 10 (IP10) Biomarker Activity (AID 2283053); details: primary human foreskin fibroblasts; actives raise or lower the signal
Method in brief: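 Human foreskin fibroblast primary cells (hDFCGF system) were dosed with chemical and assayed at 24 h; IP-10 measured by ELISA. Activity fitted bidirectionally relative to DMSO negative control as baseline.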

[9] = read-out: Urokinase-type plasminogen activator receptor (uPAR), PLAUR (gene 5329); test: BSK_CASM3C_uPAR: BioMAP Diversity Plus: CASM3C Assay for Urokinase-type plasminogen activator receptor (uPAR) Biomarker Activity (AID 2283054); details: primary human coronary artery smooth muscle cells; actives raise or lower the signal;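 also: cell-surface uPAR protein level quantified by ELISA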
[10] = read-out: Vascular cell adhesion molecule 1 (VCAM1), VCAM1 (gene 7412); test: BSK_CASM3C_VCAM1: BioMAP Diversity Plus: CASM3C Assay for Vascular cell adhesion molecule 1 (VCAM1) Biomarker Activity (AID 2283055); details: primary human coronary artery smooth muscle cells; actives raise or lower the signal;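 also: VCAM-1 protein level quantified by ELISA on the cells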
[11] = read-out: Collagen III, COL3A1 (gene 1281); test: BSK_hDFCGF_CollagenIII: BioMAP Diversity Plus: hDFCGF Assay for Collagen III Biomarker Activity (AID 2283056); details: primary human foreskin fibroblasts; actives raise or lower the signal
Method in brief: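 ELISA read-out of collagen III from human skin fibroblast cultures sampled 24 h post-dosing. Values were derived by bidirectional fitting relative to the DMSO vehicle control.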

[12] = read-out: Epidermal growth factor receptor (EGFR), EGFR (gene 1956); test: BSK_hDFCGF_EGFR: BioMAP Diversity Plus: hDFCGF Assay for Epidermal growth factor receptor (EGFR) Biomarker Activity (AID 2283057); details: primary human foreskin fibroblasts; actives raise or lower the signal
Method in brief: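 Primary human foreskin fibroblasts were exposed to compound for 24 h, after which cell-surface EGFR was quantified by ELISA. Activity was fitted bidirectionally against the DMSO negative control as baseline.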

[13] = read-out: Interleukin-8 (IL8), CXCL8 (gene 3576); test: BSK_hDFCGF_IL8: BioMAP Diversity Plus: hDFCGF Assay for Interleukin-8 (IL8) Biomarker Activity (AID 2283058); details: primary human foreskin fibroblasts; actives raise or lower the signal
Method in brief: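 Cells used are human skin primary fibroblasts. Chemical is added, cultures run 24 h, then IL-8 is quantified by ELISA, and gain or loss versus DMSO control is fitted in both directions.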

[14] = BSK_hDFCGF_Proliferation: Cell Proliferation Assessment in the BioMAP Diversity Plus: hDFCGF Assay (AID 2283059); details: primary human foreskin fibroblasts;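 also: curves fitted for both rise and fall of signal versus DMSO baseline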
Method in brief: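 This proliferation readout used SRB total-protein staining of human foreskin fibroblasts […], normalized to DMSO with bidirectional curve fitting.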

[15] = read-out: Macrophage colony-stimulating factor (MCSF), CSF1 (gene 1435); test: BSK_hDFCGF_MCSF: BioMAP Diversity Plus: hDFCGF Assay for Macrophage colony-stimulating factor (MCSF) Biomarker Activity (AID 2283060); details: primary human foreskin fibroblasts; actives raise or lower the signal
Method in brief: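 Primary human foreskin fibroblasts dosed with chemical; 24 h later, M-CSF quantified by ELISA; curves fitted in both directions vs DMSO negative control.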

[16] = BSK_hDFCGF_SRB: Viability Assessment in the BioMAP Diversity Plus: hDFCGF Assay (AID 2283061); details: primary human foreskin fibroblasts;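 also: cells exposed to compound for 24 h before the read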
Method in brief: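 Readout is SRB absorbance at 560 nm, reflecting total protein in parallel cultures of human foreskin fibroblasts harvested 24 h after chemical dosing. Activity was fitted bidirectionally relative to DMSO.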

[17] = read-out: TIMP metallopeptidase inhibitor 1 (TIMP1), TIMP1 (gene 7076); test: BSK_hDFCGF_TIMP1: BioMAP Diversity Plus: hDFCGF Assay for TIMP metallopeptidase inhibitor 1 (TIMP1) Biomarker Activity (AID 2283062); details: primary human foreskin fibroblasts; actives raise or lower the signal
Method in brief: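 Human skin fibroblasts (primary), hDFCGF system; compound exposure 24 h; TIMP-1 by ELISA; bidirectional fit vs DMSO negative control; overt cytotoxicity by SRB in parallel wells.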

[18] = read-out: Monokine induced gamma interferon (MIG), CXCL9 (gene 4283); test: BSK_hDFCGF_MIG: BioMAP Diversity Plus: hDFCGF Assay for Monokine induced gamma interferon (MIG) Biomarker Activity (AID 2283063); details: primary human foreskin fibroblasts; actives raise or lower the signal
Method in brief: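 Chemicals were added to primary human foreskin fibroblast cultures, which were sampled 24 h later. MIG levels were then quantified by ELISA and responses fitted in both directions relative to DMSO.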

[19] = read-out: Matrix Metallopeptidase 1 (MMP1), MMP1 (gene 4312); test: BSK_hDFCGF_MMP1: BioMAP Diversity Plus: hDFCGF Assay for Matrix Metallopeptidase 1 (MMP1) Biomarker Activity (AID 2283064); details: primary human foreskin fibroblasts; actives raise or lower the signal
Method in brief: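 Primary human foreskin fibroblasts in the hDFCGF system were dosed with test chemical, and MMP1 was measured by ELISA 24 h later. Values come from bidirectional curve fitting against the DMSO baseline.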

[20] = read-out: Vascular cell adhesion molecule 1 (VCAM1), VCAM1 (gene 7412); test: BSK_hDFCGF_VCAM1: BioMAP Diversity Plus: hDFCGF Assay for Vascular cell adhesion molecule 1 (VCAM1) Biomarker Activity (AID 2283065); details: primary human foreskin fibroblasts; actives raise or lower the signal;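 as to AC50: VCAM-1 protein level quantified by ELISA after 24 h chemical exposure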
Method in brief: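 Human foreskin fibroblast primary cells, chemical exposure 24 h; VCAM-1 by ELISA; bidirectional fit, DMSO = negative control/baseline.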

Measured: AC50

CC(=O)c1ccc2c(c1)[C@H](NC(=O)c1ccc(F)cc1)[C@@H](O)C(C)(C)O2
inactive: [1] | [2] | [3] | [4] | [5] | [6] | [7] | [8] | [9] | [10] | [11] | [12] | [13] | [14] | [15] | [16] | [17] | [18] | [19] | [20]

Nc1nc2ncc(CNc3ccc(C(=O)N[C@@H](CCC(=O)O)C(=O)O)cc3)nc2c(=O)[nH]1
inactive: [1] | [2] | [3] | [4] | [5] | [6] | [7] | [8] | [9] | [10] | [11] | [12] | [13] | [14] | [15] | [16] | [17] | [18] | [19] | [20]

O=C1CCCCCN1
inactive: [1] | [2] | [3] | [4] | [5] | [6] | [7] | [8] | [9] | [10] | [11] | [12] | [13] | [14] | [15] | [16] | [17] | [18] | [19] | [20]

COCCOCCOCCOC
inactive: [1] | [2] | [3] | [4] | [5] | [6] | [7] | [8] | [9] | [10] | [11] | [12] | [13] | [14] | [15] | [16] | [17] | [18] | [19] | [20]

CC1=CC(=O)CC(C)(C)C1
inactive: [1] | [2] | [3] | [4] | [5] | [6] | [7] | [8] | [9] | [10] | [11] | [12] | [13] | [14] | [16] | [17] | [18] | [19] | [20]

CC(C)c1cccc(C(C)C)c1N1C(=O)c2ccc(O)cc2C1=O
active: [2] 20 µM | [4] 26.1 µM | [5] 20 µM | [8] 27.9 µM | [9] 20 µM | [10] 16.9 µM | [14] 9.91 µM | [16] 14.9 µM | [17] 5.39 µM | [18] 31.9 µM | [20] 13.8 µM
inactive: [1] | [3] | [6] | [7] | [11] | [12] | [13] | [19]

CCOc1cccc(-n2cc(C(=O)N3CCN(c4cc(C(=O)O)c5ccccc5c4)CC3)nc2-c2ccc(C)cc2)c1
inactive: [4] | [5] | [6] | [7]
active: [1] 34.5 µM | [2] 30.4 µM | [3] 19.2 µM | [8] 10.4 µM | [9] 31.1 µM | [10] 19.2 µM | [11] 4.99 µM | [12] 5.21 µM | [13] 14.2 µM | [14] 10.2 µM | [16] 6.49 µM | [17] 13.3 µM | [18] 26.3 µM | [19] 16.5 µM | [20] 12.9 µM

O=C1OC(=O)C2C3C=CC(C3)C12 (stereo unspecified)
inactive: [1] | [2] | [3] | [4] | [5] | [6] | [7] | [9] | [10] | [11] | [12] | [13] | [14] | [15] | [16] | [17] | [18] | [19] | [20]

CC(C)=CCC/C(C)=C\CO
active: [14] 0.171 µM
inactive: [1] | [2] | [3] | [4] | [5] | [6] | [7] | [8] | [9] | [10] | [11] | [12] | [13] | [16] | [17] | [18] | [19] | [20]

NC(=O)NO
inactive: [1] | [2] | [3] | [4] | [5] | [6] | [7] | [8] | [9] | [10] | [11] | [12] | [13] | [14] | [16] | [17] | [18] | [19] | [20]

CC[C@H](C)C(=O)O[C@H]1C[C@@H](C)C=C2C=C[C@H](C)[C@H](CC[C@@H]3C[C@@H](O)CC(=O)O3)[C@H]21
inactive: [3] | [4] | [5] | [7] | [9] | [10]
active: [1] 19.9 µM | [2] 6.08 µM | [6] 0.147 µM | [8] 35.3 µM | [11] 29.8 µM | [13] 33.8 µM | [14] 13.5 µM | [15] 27.6 µM | [16] 32.2 µM | [17] 29.9 µM | [18] 36.3 µM | [19] 36.6 µM | [20] 29.8 µM

CC(=O)OCCC(C)C
inactive: [1] | [2] | [3] | [4] | [5] | [6] | [7] | [8] | [9] | [10] | [11] | [12] | [13] | [14] | [16] | [17] | [18] | [19] | [20]

CNCc1ccc(NC(=O)c2c[nH]c3c2C(=O)CCC3)cc1
inactive: [1] | [2] | [3] | [4] | [5] | [6] | [7] | [9] | [10] | [11] | [12] | [13] | [14] | [15] | [16] | [17] | [18] | [19] | [20]

From PubChem BioAssay (EPA / NIEHS)
